Assay outcomes: PubChem, National Center for Advancing Translational Sciences (NCATS)
Only some compounds are listed: those with a hit (about 9.3% of all), similar ones and a draw of the others.
HCMV inh = inhibitors of human cytomegalovirus | HFF cells, HCMV-luciferase reporter, 72 h; hits give low values | activity change, negative = inhibition, % at 57.5 µM | 410,000 compounds, 4.5% hits; in the data active = activity change below about -60%; inconclusive = no clear call, values can overlap the other calls; inactive = above about -39%
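Two compound doses tested in HFFs infected with HCMV-luciferase, MOI 1 PFU/cell, 72 h at 37C. Lysate luminescence read with OneGlo; data normalized against buffer-only and 10uM Salinomycin inhibitor controls.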
VACV Venus inh = inhibitors of vaccinia virus (Venus reporter) | Potency, µM (doses to about 36.5 µM), hits mostly inhibitors | Vaccinia virus Venus reporter expression, fluorescence | 330,000 compounds, 0.46% hits; calls by dose curve; tested in A549 cells; also: nearly all actives have a fitted effect of over 30% in size
FMDV antiviral = antivirals against foot and mouth disease virus | FMDV antiviral cell-based qHTS | Potency, µM (top dose mostly 57.9 µM), actives largely listed as inhibitors | 410,000 compounds, 1.2% hits; calls by dose curve; tested in HEK293T cells; also: read-out not given here; nearly all actives have a fitted effect of over 45% in size
VACV mCherry inh = vaccinia inhibition (mCherry reporter). Vaccinia virus mCherry reporter infection, fluorescence. Potency, µM (top dose mostly 36.5 µM), hits mostly inhibitors. 310,000 compounds, 0.63% hits. AID 720579; calls by dose curve; tested in A549 cells; also: nearly all actives have a fitted effect of over 35% in size
HCV inh = inhibitors of hepatitis C virus infection; Potency, µM (doses to about 41.8 µM), most hits filed as inhibitors; 340,000 compounds, 3.4% hits; Huh7.5.1 HCVcc-Cre infection, luciferase reporter, 44 h
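Whole-lifecycle infectious HCVcc-Cre system; cells 1,000/well, compound then virus (~0.5 moi) added 4 h after plating, 44 h culture. Luciferase read 15 sec following 15 min substrate incubation, room temp.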
Sm TGR inh = inhibitors of Schistosoma mansoni thioredoxin glutathione reductase. Q962Y6. AID 485364. purified TGR, DTNB reduction, TNB absorbance 405 nm. 360,000 compounds, 3% hits. Potency, µM (doses to about 114 µM), most hits filed as inhibitors; also: nearly all actives have a fitted effect of over 60% in size
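Kinetic colorimetric format: TGR-catalysed, NADPH-driven DTNB reduction monitored via TNB absorbance. Enzyme dispensed at 20 nM; compound exposure 15 min at room temperature before reaction start.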
A number is an active result; - = inactive; ? = inconclusive; . = not tested or not shown; [ ] = remark or other dose. Unless noted, calls follow the shape of the dose curve; as a rule, active = well fitted curve in the direction sought with a large enough effect; inconclusive = small, poorly fitted or top-dose-only effect, or another doubt; inactive = no such curve, though single readings can be large; an effect the other way counts as inactive or inconclusive.

SMILES	HCMV inh	VACV Venus inh	FMDV antiviral	VACV mCherry inh	HCV inh	Sm TGR inh
CN1C(=S)N(c2cccnc2)C(=O)/C1=C\c1ccc(C(C)(C)C)cc1	?	.	?	.	?	-
Cc1noc(C)c1COC(=O)CCCOc1ccc(Cl)cc1Cl	-	-	-	-	-	-
Nc1c(N(Cc2ccccc2)C(=O)COc2cccc(Cl)c2)c(=O)[nH]c(=O)n1Cc1ccccc1	-78.4	-	?	-	?	-
COc1ccc(NC(=O)CC2SC(=N)N(c3ccccc3)C2=O)c(OC)c1 (stereo not given)	-	-	-	-	-	-
COc1ccc(NC(=O)CCOc2cc(C)ccc2C)cc1S(=O)(=O)N1CCCCC1	-61.9	?	?	?	?	.
COc1ccccc1NC(=O)CCc1nnc2ccc(N3CCC4(CC3)OCCO4)nn12	-	-	-	-	-	-
O=C(O)c1ccc(S(=O)(=O)/N=C2\C=C(Nc3ccccc3F)C(=O)c3ccccc32)cc1	-98.3	?	?	?	10µM	44.7µM
Cc1[nH]c2ccc(O)cc2c1CCN	-	-	-	-	-	39.8µM
COc1ccc(CCN(C)Cc2ccc(C(=O)Nc3ccccc3)cc2)cc1OC	-73.2	-	-	-	10µM	-
CN1CCN(CCCNC(=O)c2cc3c(-c4ccc(Cl)cc4)nn(C)c3s2)CC1	-	-	-	-	?	-
Nc1nnc(-c2ccncc2)s1	-	.	-	.	-	-
CCN1CCc2nc(SCC(=O)Nc3ccc(OC)cc3)c(C#N)cc2C1	-	.	-	.	?	-
COc1ccc(C)cc1NC(=O)c1cc2c(=O)n3ccccc3nc2n1C	?	-	-	-	-	-
CN(C)c1ncc2nc(-c3ccccc3)c(=O)n(C)c2n1	.	.	-	.	.	.
CCCCN(CC)CCNC(=O)c1cc2c(=O)n(CC)c3ccccc3c2s1	-	-	-	-	2.51µM	-
COC(=O)C1C2CC(=O)C(C2)C1C(=O)OC (stereo not given)	-	-	-	-	-	.
COCCn1c(-c2ccc(Cl)cc2Cl)nc2c(c(=O)c3ccccc3n2C)c1=O	-	-	?	-	-	-
C=CCn1c(C(C)C)nc2ccccc21	-	-	-	-	-	-
CCOc1cc(CNc2ccc3c(c2)OCCO3)cc(Br)c1OCC(N)=O	-	?	.	-	-	-
Oc1c(Cl)cc(Cl)cc1/C=C/c1ccc2cccc(O)c2n1	-	-	-	2.5µM	?	-
CN(C)CCNC(=O)C(=O)Nc1cc2c3c(c1)CCC(=O)N3CCC2	-	.	-	.	-	-
O=[N+]([O-])c1cc(S(=O)(=O)Nc2ccc(Cl)cc2)ccc1N/N=C/c1ccncc1	-102.5	?	-	?	-	-
CCCn1c(SCc2nc3ccccc3s2)n[nH]c1=O	-	-	-	-	-	-
CCN(C(=O)CCCCC(=O)N(CC)c1ccccc1)c1ccccc1	-	-	-	-	-	.
COc1cc(C)c(Cl)cc1S(=O)(=O)NCCN1CCOCC1	-	.	-	.	-	-
SMILES	HCMV inh	VACV Venus inh	FMDV antiviral	VACV mCherry inh	HCV inh	Sm TGR inh
CN(C)S(=O)(=O)c1ccc(Cl)c(NC(=O)COC(=O)/C=C/c2ccco2)c1	-	-	-	-	-	35.5µM
COC(=O)C12CCC(C)(c3nc4ccccc4nc31)C2(C)C (stereo not given)	-	-	-	-	-	.
CCOCC(=O)Nc1nc2ccc(OC)cc2s1	-	-	-	.	-	?
COc1ccccc1COn1c(=O)c(-c2ccco2)[n+]([O-])c2ccccc21	?	-	-	-	-	14µM
O=C(NCC(=O)N(CC1CCCO1)C1(C(=O)NC2CCCC2)CCCCC1)c1ccccc1 (stereo not given)	-	.	-	.	-	-
CCN1/C(=C/C(=O)c2ccco2)Sc2ccccc21	-	-	-	.	?	20µM
Cc1ccc2nc(NC(=O)C3CCN(S(=O)(=O)c4cccnc4)CC3)sc2c1	-	-	?	?	?	-
Cc1ccc(C(=O)N2CCN(c3ccc(NC(=O)COc4ccccc4C)cc3)CC2)cc1	?	?	14.1µM	?	11.2µM	-
O=C(Nc1ccccc1)/C(=C\c1ccc2c(c1)OCO2)NC(=O)c1ccco1	?	-	.	-	-	-
Cc1sc(NC(=O)c2ccco2)c(C(Nc2ccccn2)c2ccccc2)c1C (stereo not given)	-	-	-	-	14µM	-
Cn1cnnc1SCc1ccc(C(=O)N=Nc2c(O)n(Cc3ccc(Cl)cc3)c3ccccc23)cc1	-	?	-	?	10µM	-
CC(=C/c1ccc(C(C)C)cc1)/C=N/NC(=O)CSc1ccccn1	-	.	-	.	?	-
CN1C=CC(=C2C(=O)c3ccccc3C2=O)C=C1	.	.	.	.	.	-[11.4 µM]
Nc1ccccc1C=C1Cc2ccccc2C1=O	-	-	-	-	-	.
C(=N\NC1=Nc2cccc3cccc1c23)/c1ccccn1	-80	?	-	?	2.8µM	-
COc1ccc(CNC(=O)C(c2ccc(C)o2)N(Cc2cccs2)C(=O)Cc2cccs2)cc1 (stereo not given)	-	-	-	?	11µM	?
CN(Cc1ccco1)Cc1ccc(O)c2ncccc12	.	.	-	.	.	0.71µM
CN(C)c1ccc(C(=O)OCc2cc(=O)n3ccsc3n2)cc1	-	-	-	-	-	.
Cc1cccc(Nc2nc(-c3cccs3)cs2)n1	-	?	-	-[1.46 µM]	?	-
CCSc1nc(-c2ccco2)ccc1C#N	-	.	-	.	?	11µM
COc1ccc(NC(=O)c2cc(-c3ccccc3)nc3c2cnn3C(C)C)cc1	-	.	40µM	.	-	-
Cc1cc(C)c2[nH]c(=O)c(C(c3nnnn3C(C)(C)C)N3CCN(C(=O)c4ccco4)CC3)cc2c1 (stereo not given)	.	-	.	-	-	79µM
Cc1ccc(C)c(S(=O)(=O)N2CCN(Cc3ccc(O)c4ncccc34)CC2)c1	-100.4	?	-	?	?	?
CC(C)c1ccc(NC(=O)CCC(=O)NCc2ccco2)cc1	-	-	-	-	-	-
O=C(N=Nc1c(O)[nH]c2ccccc12)c1cccc(S(=O)(=O)Nc2ccccc2Cl)c1	-71.8	.	-	.	-	-
